One may read the inhibition as the drop in the measured response relative to a control, in per cent.

Values without a mark were called inactive. For some assays here: Entries with a potency or affinity are not part of this list. Calls of active or inactive are those of the source. Unless noted, no rule for the calls is given here.

The nature of test [1]: antimalarial activity against Dd2 strain (AID 2302;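 active = growth inhibition above 50% at the single 2 µM test dose, taken to imply half-maximal potency below 2 µM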;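 also: 0% = DMSO untreated growth and 100% = chloroquine plus artemisinin killed control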). The following applies: P. falciparum Dd2 in RBCs, LDH growth readout, 72 h; at 2 µM; active compounds read high.
Test [2] in a line: HepG2 cytotoxicity, primary screen, cytotoxicity control for P. falciparum antimalarial project, cell-based, ATP luminescence (AID 2303;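 active = inhibition above 50%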;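 also: 0% = DMSO wells and 100% = digitonin-killed cells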). The following applies: HepG2 viability, 24-48 h, at 10 µM, active compounds read high.
The target in test [3] is L-lactate dehydrogenase (Plasmodium falciparum (isolate CDC / Honduras)) (UniProt Q27743). Kind of test: PfLDH activity inhibition – cell lysate, 3D7 strain, counter-screen for P. falciparum growth inhibition project (AID 2304).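 Also: 0% = vehicle and 100% = reference inhibitor.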 Conditions: P. falciparum 3D7 crude extract, LDH APAD/NBT absorbance; at 2 µM; active compounds read high. (A counterscreen serves to expose hits that act by an unwanted route or on another target.)
Chain of L-lactate dehydrogenase (Plasmodium falciparum (isolate CDC / Honduras)) (Q27743 whole entry, looked up): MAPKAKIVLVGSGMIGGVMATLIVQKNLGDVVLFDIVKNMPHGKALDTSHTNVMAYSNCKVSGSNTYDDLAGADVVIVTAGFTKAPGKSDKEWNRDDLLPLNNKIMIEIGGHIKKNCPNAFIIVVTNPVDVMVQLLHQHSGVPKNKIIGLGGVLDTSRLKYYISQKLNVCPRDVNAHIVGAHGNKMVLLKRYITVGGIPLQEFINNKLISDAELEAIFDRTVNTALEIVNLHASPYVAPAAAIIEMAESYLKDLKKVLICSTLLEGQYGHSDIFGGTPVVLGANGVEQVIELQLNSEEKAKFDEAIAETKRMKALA

Test [4] is described as follows: inhibition of 3D7 malaria parasite growth – strain 3D7 (AID 2306).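 Also: 0% = DMSO wells and 100% = chloroquine plus artemisinin control wells.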 Conditions: P. falciparum 3D7 erythrocytic growth, LDH absorbance, 72 h; at 2 µM; active compounds read high.
In test [5] the target is Calcium-dependent protein kinase 1 (Plasmodium falciparum (isolate 3D7)) (UniProt P62344). The experiment in a line: PfCDPK1 kinase inhibitors, biochemical, TCAMS library (AID 1159585; cut-off not given, nearly all actives have IC50 up to about 0.98 µM;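 also: inhibitors leave more ATP so luminescence rises with inhibition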). The following applies: recombinant PfCDPK1, Kinase-Glo ATP depletion luminescence. (In general: Kinase-Glo reads ATP consumption through a luciferase reaction.)
Chain of Calcium-dependent protein kinase 1 (Plasmodium falciparum (isolate 3D7)) (P62344 whole entry, looked up): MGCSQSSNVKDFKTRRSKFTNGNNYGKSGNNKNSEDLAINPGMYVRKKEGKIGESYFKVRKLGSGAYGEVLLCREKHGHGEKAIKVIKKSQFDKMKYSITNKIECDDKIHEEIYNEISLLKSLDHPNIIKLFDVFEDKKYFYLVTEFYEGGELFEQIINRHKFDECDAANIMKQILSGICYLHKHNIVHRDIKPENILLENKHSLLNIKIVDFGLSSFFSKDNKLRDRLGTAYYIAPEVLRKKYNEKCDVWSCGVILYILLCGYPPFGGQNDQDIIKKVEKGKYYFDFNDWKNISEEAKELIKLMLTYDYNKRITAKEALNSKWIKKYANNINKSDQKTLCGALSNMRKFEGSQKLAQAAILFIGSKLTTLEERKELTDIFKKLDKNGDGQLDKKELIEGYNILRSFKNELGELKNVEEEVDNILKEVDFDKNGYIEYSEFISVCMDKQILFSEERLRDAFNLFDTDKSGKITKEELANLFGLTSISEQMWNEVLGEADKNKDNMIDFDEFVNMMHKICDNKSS
In test [6] the target is Plasmodium falciparum protein kinase 6 (PK6, PF3D7_1337100) (UniProt Q8IDW1). The experiment in a line: PfPK6 kinase inhibitors, biochemical, TCAMS library (AID 1159586). Conditions: recombinant PfPK6, Kinase-Glo ATP depletion luminescence.
Chain of Plasmodium falciparum protein kinase 6 (PK6, PF3D7_1337100) (Q8IDW1 1-305): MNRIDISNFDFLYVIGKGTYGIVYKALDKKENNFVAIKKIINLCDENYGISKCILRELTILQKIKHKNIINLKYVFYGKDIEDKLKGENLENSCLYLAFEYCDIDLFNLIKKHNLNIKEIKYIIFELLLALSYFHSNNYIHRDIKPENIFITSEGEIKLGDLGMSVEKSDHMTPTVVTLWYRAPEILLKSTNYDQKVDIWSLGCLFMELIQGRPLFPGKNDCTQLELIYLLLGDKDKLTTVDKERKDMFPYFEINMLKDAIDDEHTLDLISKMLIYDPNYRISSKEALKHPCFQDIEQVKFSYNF
Test [7] concerns the target Protein kinase 7 (PK7), Plasmodium falciparum 3D7 (PF3D7_0213400) (UniProt Q7YTF7). Kind of test: inhibition of Plasmodium PK7 catalytic activity – biochemical, TCAMS antimalarial set, Kinase-Glo luminescence (AID 1159587). Conditions: recombinant PfPK7, Kinase-Glo ATP depletion luminescence.
Test [8] addresses Calcium-dependent protein kinase 4 (Plasmodium falciparum (isolate 3D7)) (UniProt Q8IBS5). The experiment in a line: PfCDPK4 kinase inhibitors, biochemical, TCAMS library (AID 1159588; cut-off not given, nearly all actives have IC50 up to about 0.91 µM). The following applies: recombinant PfCDPK4, Kinase-Glo ATP depletion luminescence.

Chain of Calcium-dependent protein kinase 4 (Plasmodium falciparum (isolate 3D7)) (Q8IBS5 whole entry, looked up): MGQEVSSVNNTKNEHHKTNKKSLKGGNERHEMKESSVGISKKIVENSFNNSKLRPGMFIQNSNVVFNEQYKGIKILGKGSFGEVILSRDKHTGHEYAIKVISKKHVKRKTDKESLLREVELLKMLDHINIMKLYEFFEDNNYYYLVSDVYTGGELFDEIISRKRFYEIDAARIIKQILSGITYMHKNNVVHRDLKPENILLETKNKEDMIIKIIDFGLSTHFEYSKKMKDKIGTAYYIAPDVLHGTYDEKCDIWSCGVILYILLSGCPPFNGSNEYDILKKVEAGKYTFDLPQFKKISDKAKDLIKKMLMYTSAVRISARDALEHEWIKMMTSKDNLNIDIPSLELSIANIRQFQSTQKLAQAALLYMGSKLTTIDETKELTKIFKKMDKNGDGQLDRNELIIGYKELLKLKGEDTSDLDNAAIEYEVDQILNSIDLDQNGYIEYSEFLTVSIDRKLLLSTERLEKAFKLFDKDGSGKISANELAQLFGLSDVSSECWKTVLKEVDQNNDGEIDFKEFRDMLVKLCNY
Chain of Protein kinase 7 (PK7), Plasmodium falciparum 3D7 (PF3D7_0213400) (Q7YTF7 1-343): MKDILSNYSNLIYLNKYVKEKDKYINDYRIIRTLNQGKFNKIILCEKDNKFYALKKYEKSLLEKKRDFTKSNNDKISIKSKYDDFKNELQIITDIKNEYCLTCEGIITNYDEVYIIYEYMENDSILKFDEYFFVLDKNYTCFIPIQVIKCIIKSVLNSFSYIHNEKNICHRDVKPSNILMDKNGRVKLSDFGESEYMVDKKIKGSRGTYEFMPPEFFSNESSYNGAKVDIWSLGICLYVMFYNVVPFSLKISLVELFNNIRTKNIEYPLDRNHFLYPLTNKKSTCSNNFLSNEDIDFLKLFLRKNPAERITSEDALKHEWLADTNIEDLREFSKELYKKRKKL

In the case of `CN(C)CCCOc1cccc(CCNCc2cccc(Oc3ccc(Cl)cc3)c2)c1`, the growth inhibition in test [1] is 67% (active); in test [4] it was 93% (active). Moreover, the inhibition is 72% (active) in test [2] and -3% in test [3]. Further, the outcome in test [5], in test [6], in test [7] and in test [8] was inactive.

In the case of `CCCC1N=C(N)N=C(N)N1c1ccc(OC)cc1` (configuration not stated), the growth inhibition in test [1] is 4%; in test [4], 96% (active). Further, the inhibition in test [2] is -2%; in test [3], -3%. In addition, the outcome in test [5], in test [6], in test [7] and in test [8] was inactive.

For the compound `O=C1CC(C(=O)Nc2cccc(-c3cccc(-c4nc5ccccc5[nH]4)c3)c2)c2ccccc2N1` (configuration not stated), the growth inhibition was 32% in test [1] and 84% (active) in test [4]. Also, the inhibition in test [2] was 0%; in test [3], 1%. Further, the outcome in test [5], in test [6], in test [7] and in test [8] was inactive.

With `CC(C)Nc1ccc(Nc2ccnc3cc4ccccc4cc23)cc1`, the growth inhibition in test [1] was 81% (active); in test [4], 100% (active). For the same compound, the inhibition was 37% in test [2] and -3% in test [3]. Also, the result in test [5], in test [6], in test [7] and in test [8] was inactive.

Turning to `CCN(c1cc(C)nc(Nc2ccc(Cl)cc2)n1)[C@H]1CCN(Cc2ccccc2)C1`, the growth inhibition in test [1] was 31%; in test [4] it was 94% (active). Also, the inhibition in test [2] is 46%; in test [3] it was 2%. For the same compound, the outcome in test [5], in test [6], in test [7] and in test [8] was inactive.

Turning to `O=C(Nc1cccc(-c2ccc(-c3nc4ccc(C(F)(F)F)cc4[nH]3)cc2)c1)c1cccnc1`, the growth inhibition in test [1] is 97% (active); in test [4], 101% (active). Besides, the values for the inhibition in test [2] and in test [3] were 73% (active) and -9%, respectively. Besides, the result in test [5], in test [6], in test [7] and in test [8] was inactive.

`COc1ccc(C=CC(=O)NC(=O)c2ccccc2OC(=O)c2ccccc2)cc1OC`: the values for the growth inhibition in test [1] and in test [4] were 90% (active) and 87% (active), respectively. For the same compound, the results for the inhibition in test [2] and in test [3] were 12% and 5%, respectively. Moreover, the outcome in test [5], in test [6], in test [7] and in test [8] was inactive.

`NC(N)=Nc1nccc(NCc2ccccc2)n1`: the growth inhibition in test [1] is 48%; in test [4] it was 88% (active). Further, the inhibition is 95% (active) in test [2] and -1% in test [3]. Also, the result in test [5], in test [6], in test [7] and in test [8] was inactive.

On to `COc1cc2nc(NCCn3nc(C)cc3C)nc(NCCc3ccccc3)c2cc1OC`, for which the growth inhibition in test [1] is 100% (active); in test [4], 103% (active). Moreover, the inhibition in test [2] was 28%; in test [3], -3%. Also, the result in test [5], in test [6], in test [7] and in test [8] was inactive.

In the case of `Fc1ccc(-c2cc3ncnc(N4CCN(CCN5CCCC5)CC4)c3s2)cc1`, the values for the growth inhibition in test [1] and in test [4] were 40% and 98% (active), respectively. Also, the inhibition is 25% in test [2] and -1% in test [3]. In addition, the outcome in test [5], in test [6], in test [7] and in test [8] was inactive.

Take `CCC(ON1C(N)=NC(N)=NC1(C)C)c1ccc(Cl)cc1` (configuration not stated): the results for the growth inhibition in test [1] and in test [4] were 90% (active) and 91% (active), respectively. Moreover, the inhibition in test [2] was 68% (active); in test [3] it was 3%. Moreover, the outcome in test [5], in test [6], in test [7] and in test [8] was inactive.

In the case of `Fc1ccc2nc(Nc3nc(-c4ccccn4)cs3)sc2c1`, the growth inhibition in test [1] is 100% (active); in test [4], 102% (active). Moreover, the inhibition in test [2] is 42%; in test [3], 3%. The result in test [5], in test [6], in test [7] and in test [8] was inactive.

`Cc1ccc(CON2C(N)=NC(N)=NC2(C)C)c(Cl)c1` (tested in a mixture with another compound): the growth inhibition was 96% (active) in test [1] and 91% (active) in test [4]. For the same compound, the figures for the inhibition in test [2] and in test [3] were 67% (active) and 0%, respectively. Besides, the result in test [5], in test [6], in test [7] and in test [8] was inactive.

On to `COc1ccc2c(NN=Cc3ccccc3)ccnc2c1`, for which the values for the growth inhibition in test [1] and in test [4] were 98% (active) and 101% (active), respectively. In addition, the inhibition in test [2] was 18%; in test [3] it was -5%. The outcome in test [5], in test [6], in test [7] and in test [8] was inactive.

As for `NC1CCN(Cc2ccc(-c3cccc(-c4nc5ccc(F)cc5[nH]4)c3)cc2)C1` (configuration not stated), the growth inhibition in test [1] is 16%; in test [4], 100% (active). Moreover, the values for the inhibition in test [2] and in test [3] were 47% and 3%, respectively. Moreover, the result in test [5], in test [6], in test [7] and in test [8] was inactive.

As for `CC(C)CC(=O)Nc1cc(=O)[nH]c2nc(-c3ccccc3)nn12`, the growth inhibition was 85% (active) in test [1] and 89% (active) in test [4]. In addition, the inhibition in test [2] and in test [3] was -6% throughout. For the same compound, the outcome in test [5], in test [6], in test [7] and in test [8] was inactive.

For the compound `O=C(Nc1cc(C(F)(F)F)cc(C(F)(F)F)c1)Nc1cc(C(F)(F)F)cc(C(F)(F)F)c1`, the growth inhibition in test [1] was 101% (active); in test [4], 97% (active). Moreover, the inhibition was 5% in test [2] and -7% in test [3]. Moreover, the result in test [5], in test [6], in test [7] and in test [8] was inactive.

For `Clc1ccc(Cc2nc3ccccc3[nH]2)cc1Cl`, the growth inhibition was 2% in test [1] and 98% (active) in test [4]. Also, the inhibition in test [2] was 5%; in test [3] it was 0%. For the same compound, the result in test [5], in test [6], in test [7] and in test [8] was inactive.

Regarding `O=S(=O)(/C=C/c1ccccc1)N(Cc1ccc(-c2ccc(CNCCc3ccccn3)cc2)cc1)CC1CCCCN1` (configuration not stated), the growth inhibition in test [1] is 97% (active); in test [4], 100% (active). Further, the inhibition in test [2] was 46%; in test [3], -4%. Moreover, the outcome in test [5], in test [6], in test [7] and in test [8] was inactive.

(Values after PubChem BioAssay.)
